Source: PubChem (National Center for Advancing Translational Sciences (NCATS))
HT1080 IDH1KD tx = qHTS for induction of synthetic lethality in tumor cells producing 2HG: qHTS for the HT-1080-IDH1KD cell line. AID 686971, 2013. hit rate 2% among 360,000. Potency, µM (doses to about 46.1 µM), inactives show at the top dose activity, negative = toxicity, usual class: cytotoxic. HT-1080 IDH1 knockdown viability, ATP luminescence, 48 h;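 further: 0% = DMSO wells and -100% = cell-free medium wells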
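Knockdown cells (IDH1KD HT-1080) received compounds 2 h after plating at 750 cells/well and were kept 48 h at 37 °C in 5% FBS RPMI. A CellTiter-Glo luminescence read gave % activity for curve fitting.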
HT1080NT lethal = qHTS for induction of synthetic lethality in tumor cells producing 2HG: qHTS for the HT-1080-NT fibrosarcoma cell line | HT-1080-NT fibrosarcoma viability, CellTiter-Glo ATP luminescence, 48 h | Potency, µM (doses to about 46.1 µM), for the others: at the top dose activity, negative = less viability, most hits filed as cytotoxic | hit rate 1.6% among 360,000 | AID 686970, 2013;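 further: NT is the 2HG producing partner of a matched IDH1 knockdown line; 0% = DMSO-treated cells and -100% = media-only wells without cells; nearly all actives have a fitted effect of over 55% in size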
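Luminescent CellTiter-Glo readout after 48 hours of compound exposure at 37 degrees C defined viability of HT-1080-NT cells. Activity was normalized to DMSO wells and cell-free media wells; concentration-response curves were fitted and assigned curve classes.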
SW480 rerep = A quantitative high throughput screen for small molecules that induce DNA re-replication in SW480 colon adenocarcinoma cells | SW480 DNA re-replication, Hoechst DNA content imaging, 48 h | Potency, µM (top dose mostly 46.1 µM), for inactives: at the top dose re-replication activation, actives largely listed as activators | hit rate 1.8% among 340,000; further: % of control where 0% means no effect; nearly all actives have a fitted effect of over 55% in size
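250 cells/well; 23 nL cpd via pin tool; 48 hr, 37 C, 5% CO2; Hoechst 40 min; imager read of total nuclear intensity, ex 405/em 500-530 nm.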
KB-V1 MDR tox = qHTS assay for MDR1-selective chemotherapeutics: Primary screen using the drug-selected MDR subline cells KB-V1; KB-V1 MDR cells viability, CellTiter-Glo, 72 h; Potency, µM (series often up to 46.1 µM), usual class: cytotoxic; hit rate 3.4% among 400,000; AID 1347076, 2019; further: on the % scale 0 is the no-effect control and ±100 the full control effect; nearly all actives have a fitted effect of over 60% in size
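Potencies derive from concentration-effect curves fitted to normalized luminescence (CellTiter-Glo) of KB-V1 cells treated for 72 h at 37 degrees C in phenol-red-free DMEM containing 10% FBS.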
KB-3-1 tox = qHTS assay for MDR1-selective chemotherapeutics: Primary screen using the parental adenocarcinoma cell KB-3-1; KB-3-1 viability, CellTiter-Glo ATP luminescence, 72 h; Potency, µM (top dose mostly 46.1 µM), usual class: cytotoxic; hit rate 1.4% among 400,000; AID 1347075, 2019; further: on the % scale 0 is the no-effect control and ±100 the full control effect; nearly all actives have a fitted effect of over 60% in size
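Screening of KB-3-1 cells (DMEM, 10% FBS, phenol-red free) ran from lowest to highest compound concentration; after 72 h at 37 °C viability was read luminescently and curves fitted.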
MCF10A rerep = A quantitative high throughput screen for small molecules that induce DNA re-replication in MCF 10a normal breast cells; hit rate 2.9% among 350,000; MCF 10A DNA re-replication, Hoechst nuclear intensity, 48 h; Potency, µM (highest dose often 46.1 µM), inactives show top-dose activity, positive = re-replication, hits mostly activators; AID 624296, 2012; further: % of control where 0% means no effect; nearly all actives have a fitted effect of over 50% in size
Starred values were filed as active, the others as inactive. An excerpt weighted towards active compounds, which were near 7.9% of everything screened. The call rests on the fitted dose curve; in most records, active means well fitted curve in the direction sought with a large enough effect; inconclusive means small, poorly fitted or top-dose-only effect, or another doubt; inactive means no such curve, though single readings can be large; an effect the other way counts as inactive or inconclusive. Potency means the concentration at half of the fitted maximal effect.

What do the screens show for `CCc1cccc(C)c1NC(=O)Nc1csc2c1CCCC2`?
KB-V1 MDR tox: inactive; KB-3-1 tox: inactive

Results for COc1ccc(N2CCN(C(=O)CC34CC5CC(CC(C5)C3)C4)CC2)c([N+](=O)[O-])c1 ?
HT1080 IDH1KD tx: 9.3%; HT1080NT lethal: 10.2%; SW480 rerep: 4.0%; KB-V1 MDR tox: 18.4µM*; KB-3-1 tox: inconclusive; MCF10A rerep: inconclusive

How did O=C(CCl)Nc1cccc(-c2cnc3ccccc3n2)c1 do in these assays?
HT1080 IDH1KD tx: inconclusive; HT1080NT lethal: inconclusive; SW480 rerep: 11.6µM*; KB-V1 MDR tox: 13µM*; KB-3-1 tox: 10.3µM*; MCF10A rerep: inconclusive

How did O=[N+]([O-])c1nccn1CCCCCCCCCCCN1CCOCC1 do in these assays?
HT1080 IDH1KD tx: -18.8%; HT1080NT lethal: -5.6%; KB-V1 MDR tox: inconclusive; KB-3-1 tox: inactive

Results for COc1cccc(CNC(=O)c2ccc3nc(-c4ccccc4)c(-c4ccccc4)nc3c2)c1OC ?
KB-V1 MDR tox: inactive; KB-3-1 tox: inconclusive

How did COc1ccc(CC(=O)N(C)c2ccccc2)cc1S(=O)(=O)N1CCOCC1 do in these assays?
HT1080 IDH1KD tx: -0.9%; HT1080NT lethal: -4.8%; KB-V1 MDR tox: inactive; KB-3-1 tox: inactive

How did O=C(Cn1c(=O)nc(-c2ccccc2)c2ccccc21)NCCCc1ccccc1 do in these assays?
KB-V1 MDR tox: inactive; KB-3-1 tox: inactive

What do the screens show for `COc1ccc(CCn2c3c(c(=O)[nH]c2=O)C(NC(=O)c2ccccc2F)(C(F)(F)F)C(=O)N3)cc1OC` (centres undefined)?
KB-V1 MDR tox: inactive; KB-3-1 tox: inactive

Results for Cc1cc(C(=O)NNc2ccc(F)cc2F)no1 ?
HT1080 IDH1KD tx: 5.17µM*; HT1080NT lethal: 3.66µM*; SW480 rerep: -23.2%; KB-V1 MDR tox: inactive; KB-3-1 tox: inactive; MCF10A rerep: inconclusive

Results for CO/N=C1\CCCc2c(C(=O)NN)sc(SC)c21 ?
HT1080 IDH1KD tx: 16.4µM*; HT1080NT lethal: 16.4µM*; SW480 rerep: inconclusive; KB-V1 MDR tox: inactive; KB-3-1 tox: inactive; MCF10A rerep: 16.4µM*

What do the screens show for `Cc1ccc(OCC(=O)Nc2ccccc2C(=O)OCc2cc(=O)n3nc(C4CC4)sc3n2)cc1`?
KB-V1 MDR tox: inactive; KB-3-1 tox: inactive

How did Cc1ccc(NC(=O)NC2CCCc3ccccc32)cc1 (centres undefined) do in these assays?
HT1080 IDH1KD tx: -27.9%; HT1080NT lethal: -19.5%; SW480 rerep: 44.1%; KB-V1 MDR tox: inactive; KB-3-1 tox: inconclusive; MCF10A rerep: 2.5%

How did Cc1cc(C)nc(SCCCn2c(=O)[nH]c3ccccc32)n1 do in these assays?
HT1080 IDH1KD tx: 2.4%; HT1080NT lethal: -1.6%; SW480 rerep: -4.1%; KB-V1 MDR tox: 9.2µM*; KB-3-1 tox: inactive; MCF10A rerep: 0.8%

How did Cc1ccc(S(=O)(=O)c2cc3c(=O)n4ccccc4nc3n(CC3CCCO3)c2=N)cc1C (centres undefined) do in these assays?
HT1080 IDH1KD tx: inconclusive; HT1080NT lethal: inconclusive; SW480 rerep: 15.8%; KB-V1 MDR tox: 4.61µM*; KB-3-1 tox: inactive; MCF10A rerep: -16.8%

What do the screens show for `CNC(=O)NC(=O)C(C)OC(=O)c1c2c(nc3ccccc13)/C(=C/c1cccs1)CC2` (centres undefined)?
HT1080 IDH1KD tx: -8.0%; HT1080NT lethal: -2.4%; SW480 rerep: inconclusive; KB-V1 MDR tox: 5.17µM*; KB-3-1 tox: inconclusive; MCF10A rerep: inconclusive

How did CCc1nc2c(OCCOc3ccc(F)cc3)cccn2c1N(C=O)Cc1ccc(OC)cc1 do in these assays?
HT1080 IDH1KD tx: 0.4%; HT1080NT lethal: 1.7%; KB-V1 MDR tox: 18.4µM*; KB-3-1 tox: inactive

How did OCCN1CCN(CC(O)COc2ccc(C34CC5CC(CC(C5)C3)C4)cc2)CC1 (centres undefined) do in these assays?
HT1080 IDH1KD tx: 23.1µM*; HT1080NT lethal: 18.4µM*; SW480 rerep: inconclusive; KB-V1 MDR tox: inactive; KB-3-1 tox: inconclusive; MCF10A rerep: 11.6µM*

What do the screens show for `Oc1ccc(C[C@H]2CN([C@@H](Cc3ccc(O)cc3)CN3CCC[C@@H]3CN3C(=S)NC[C@@H]3Cc3ccccc3)C(=S)N2CC2CCCCCC2)cc1`?
HT1080 IDH1KD tx: 16.4µM*; HT1080NT lethal: 11.6µM*; KB-V1 MDR tox: inactive; KB-3-1 tox: inconclusive

Results for Cn1cc(C(=O)N/N=C/c2ccc(Br)c([N+](=O)[O-])c2)c2ccccc21 ?
HT1080 IDH1KD tx: -2.4%; HT1080NT lethal: 13.7%; SW480 rerep: inconclusive; KB-V1 MDR tox: inactive; KB-3-1 tox: 16.4µM*; MCF10A rerep: -9.9%

What do the screens show for `COc1ccc(OC)c(CN2C(=O)c3ccccc3C2c2nnnn2-c2ccc3c(c2)OCCO3)c1` (centres undefined)?
HT1080 IDH1KD tx: inconclusive; HT1080NT lethal: inconclusive; KB-V1 MDR tox: inactive; KB-3-1 tox: 4.61µM*

Results for COc1cc2c(cc1OC)C(COc1ccc3c(C)cc(=O)oc3c1)N(C(=O)CC(C)C)CC2 (centres undefined) ?
KB-V1 MDR tox: inactive; KB-3-1 tox: inactive

Results for Clc1ccc(-c2csc(=Nc3ccccc3)n2Cc2ccc3c(c2)OCO3)cc1 ?
KB-V1 MDR tox: inactive; KB-3-1 tox: inactive

What do the screens show for `O=c1n2c(c(O)n1C1CCCCC1)C(c1ccccc1)=Nc1ccccc1C2`?
HT1080 IDH1KD tx: 9.9%; HT1080NT lethal: -1.5%; KB-V1 MDR tox: 16.4µM*; KB-3-1 tox: inactive

How did CCOC(=O)C(CC)(CC)C(=O)/C=C/c1cccc(Br)c1 do in these assays?
HT1080 IDH1KD tx: inconclusive; HT1080NT lethal: inconclusive; SW480 rerep: inconclusive; KB-V1 MDR tox: inconclusive; KB-3-1 tox: inconclusive; MCF10A rerep: 18.4µM*
